The values that follow come from PubChem BioAssay (Tox21).

Structures are written as SMILES. A number with no mark means an inactive call. Activity calls are given as the source filed them. The call rests on the fitted dose curve; in most records, active means well fitted curve in the direction sought with a large enough effect in the repeat runs; inconclusive means weak or mixed curves; inactive means flat fitted curve, though single readings scatter.
On the % scale 0 is the no-effect control and ±100 the full control effect.

This test is described as follows: qHTS assay to test for compound auto fluorescence at 590 nm (red) in HepG2 cell free culture (AID 720684). The settings on record: cell-free medium autofluorescence, red 540/590 nm; series mostly up to 91.3 µM. The text has this:
U.S. Tox21 Program National Center for Advancing Translational Sciences [NCATS] NIH Chemical Genomics Center [NCGC] U.S. Environmental Protection Agency [EPA] National Institutes of Environmental Health Sciences [NIEHS] National Toxicology Program [NTP] U.S. Food and Drug Administration [FDA] Tox21 Assay Overview: Compound auto fluorescence often interferes with screening of the compound library against various biological targets and signaling pathways. Some of these compounds may have fluorophoric properties. Such properties may interfere with the assay outputs resulting in false positives and/or negatives. To decrease such complications and ensure the compound activities are relevant in terms of biological response, the Tox21 10K compound library was screened for auto fluorescence. From the fluorophores used as reporter signals in our screening assays, the auto fluorescence equivalencies of compounds against three fluorophores have been evaluated: Triamterene, Fluorescein and Rose Bengal sodium for blue, green and red fluorescence, respectively. The fluorescence intensities were measured using Excitation/Emission wavelengths at 405/460nm, 485/535nm and 540/590nm for blue, green and red labels, respectively. This assay includes the red fluorescence data.
Tox21 Assay Protocol Summary: 5 uL of culture medium (MEM containing 10% FBS) per well was dispensed into black wall/clear bottom 1536-well plates using a Multidrop Combi Dispenser (ThermoFisher Scientific, Waltham, MA). After 23 nL compound or DMSO vehicle was transferred into assay plate by a pintool work station (Kalypsys, San Diego, CA), fluorescence intensities in the assay plates were measured by an Envision (PerkinElmer, Shelton, CT) plate reader using three labels for measuring blue, green and red fluorescence at […] 460, 535 and 590nm respectively.
Consider `C[N+]1(CCC(C(N)=O)(c2ccccc2)c2ccccc2)CCCCC1`, for which the compound was called inactive. For `CC(C)(C)c1ccc(CCOc2ncnc3ccccc23)cc1`, the compound was called inactive. Still for that read-out and setting: to `O=C(O)c1cc(Cl)ccc1Cl` belongs “inactive”; to `CON(C)C(=O)Nc1ccc(Cl)cc1`, “inactive”; to `CCSCc1ccccc1OC(=O)NC`, “inactive”. With `CCCCC(CC)CO[N+](=O)[O-]` (stereo not given), the call was inactive. For the compound `C=CCN1C[C@H](C)N([C@H](c2ccc(C(=O)N(CC)CC)cc2)c2cccc(OC)c2)C[C@H]1C`, the compound was classed as inactive. As to `OCC1CO1` (stereo not given), the compound was called inactive. Still for that read-out and setting: to `Nc1cc(Cl)cc(C(=O)O)c1Cl` belongs “inactive”; to `CN(C)N`, “inactive”. In the case of `O=CC=O`, the compound was classed as inactive. Take `O=C(O)C(Cl)(Cl)Br`: the compound was classed as inactive. Consider `Cc1ccc2c(C)cccc2c1`, for which the call was inactive. Same read-out and setting: the result for `C=CCSSCC=C` reads “inactive”; that for `CCC1(CC)C(=O)NC(=O)NC1=O`, “inactive”. Take `C[CH2][Hg][S]c1ccccc1C(=O)O`: the result was inactive.

As to `CCCCCBr`, the compound was classed as inactive. For the compound `C[Si](Cn1cncn1)(c1ccc(F)cc1)c1ccc(F)cc1`, the call was inactive.

With `CCCCCCCCCCCC[N+](C)(C)CCOc1ccccc1`, the call was inactive. On the same count and under the same terms, the result for `CCCCOC(=O)CCC(=O)OCCCC` reads “inactive”. As for `O=C(NC(=O)c1cc(F)c(F)cc1Cl)Nc1cc(F)ccc1N1CCC(C(=O)O)CC1`, the call was inactive.

For the compound `O=C(O)CCCOc1ccc(Cl)cc1Cl`, the compound was classed as inactive. On to `CCCN(CCC)c1c([N+](=O)[O-])cc(C(C)C)cc1[N+](=O)[O-]`, for which the result was inactive.

`CC(C)(C#N)C(C)(C)C#N`: the call was inactive. For `CCCCC(CC)COC(=O)c1c(Br)c(Br)c(Br)c(Br)c1C(=O)OCC(CC)CCCC` (stereo not given), the call was inactive. Regarding `C=CC(=O)NC(C)(C)CC(C)=O`, the call was inactive. For `O=C(O)c1cc(I)cc(I)c1I`, the compound was called inactive. For the compound `NC(=O)CF`, the call was inactive. In the case of `O=C(N[C@H]1CN2CCC1CC2)c1ccc2c(c1)OCCO2`, the outcome was inactive. Still for that read-out and setting: the result for `CC(=O)NNc1ccccc1` reads “inactive”; that for `C=CC(=O)OCC`, “inactive”.

On to `C=CCOCC1CO1` (stereo not given), for which the call was inactive. Turning to `Nc1c(Br)cc(Br)c2c1C(=O)c1ccccc1C2=O`, the fluorescence, % of Rose Bengal was -0.122% [at 18.6 µM]. Take `CCOC(=O)C1OC1(C)c1ccccc1` (stereo not given): the result was inactive. Turning to `CCOP(=S)(OCC)Oc1ccc(S(C)=O)cc1` (stereo not given), the compound was classed as inactive.

As to `CCCCNC(=O)OCC#CI`, the result was inactive. Regarding `COc1ccccc1N1CCNCC1`, the outcome was inactive. Consider `FC(F)OC(F)(F)C(F)Cl` (stereo not given), for which the compound was called inactive.

With `O=[N+]([O-])O[C@H]1CO[C@H]2[C@@H]1OC[C@H]2O[N+](=O)[O-]`, the compound was called inactive. Take `c1ccc2sc(SNC3CCCCC3)nc2c1`: the outcome was inactive.
